Reference: PubChem BioAssay (EPA / NIEHS)
Active and inactive are the calls of the source. The calls were made as follows: active = hit-call score of the fitted dose curve at least 0.9, where 1 is the maximum; inactive = score below 0.9.

Tests used:
[1] = read-out: CFLAR gene, CFLAR (gene 8837); experiment: LTEA_HepaRG_CFLAR: Life Technologies and Expression Analysis (LTEA) Assay for CFLAR gene using HepaRG (AID 2283455); details: mRNA level, 48 h; actives raise or lower the signal
How it was run: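 Differentiated HepaRG cells in serum-free induction medium were exposed 48 h in duplicate to eight half-log concentrations up to 100 uM in 0.5% DMSO; mRNA measured by TaqMan qRT-PCR, normalized to ACTB, GAPDH, POLR2A; bidirectional fitting versus DMSO.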

[2] = read-out: Forkhead box O1 (FOXO1), FOXO1 (gene 2308); experiment: LTEA_HepaRG_FOXO1: Life Technologies and Expression Analysis (LTEA) Assay for Forkhead box O1 (FOXO1) using HepaRG (AID 2283456); details: mRNA level, 48 h; actives raise or lower the signal
How it was run: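 Differentiated HepaRG cells, in serum-free induction medium with 0.5% DMSO, exposed 48 h in duplicate to 8-point half-log series from 100 uM. FOXO1 mRNA measured by TaqMan qRT-PCR, normalized to ACTB, GAPDH, POLR2A; bidirectional fit versus DMSO.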

[3] = CEETOX_H295R_TESTO: CeeTox H295R High-throughput Steroidogenesis Assay for Testosterone (TESTO) (AID 2283457); details: actives raise or lower the signal;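 as to AC50: cells exposed to chemicals for 48 h before medium collection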
How it was run: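 Steroidogenesis in H295R cells following OECD 456 with minor changes; 48 h exposure. Medium testosterone by HPLC-MS/MS, DMSO as baseline, with MTT viability run in parallel.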

[4] = read-out: growth arrest and DNA damage 45 (GADD45A), GADD45A (gene 1647); experiment: LTEA_HepaRG_GADD45A: Life Technologies and Expression Analysis (LTEA) Assay for growth arrest and DNA damage 45 (GADD45A) using HepaRG (AID 2283458); details: mRNA level, 48 h; actives raise or lower the signal
How it was run: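 Differentiated HepaRG cells were exposed in duplicate for 48 h in serum-free induction medium to 8-point half-log concentrations up to 100 uM in 0.5% DMSO. GADD45A mRNA was measured by TaqMan qRT-PCR, normalized to ACTB, GAPDH and POLR2A, with bidirectional fitting versus DMSO.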

[5] = read-out: Forkhead box O3 (FOXO3), FOXO3 (gene 2309); experiment: LTEA_HepaRG_FOXO3: Life Technologies and Expression Analysis (LTEA) Assay for Forkhead box O3 (FOXO3) using HepaRG (AID 2283459); details: mRNA level, 48 h; actives raise or lower the signal
How it was run: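 Differentiated human HepaRG cells, 48 h post-plating, exposed in duplicate for 48 h in serum-free induction medium; 8-point half-log series from 100 uM in 0.5% DMSO. FOXO3 mRNA by TaqMan qRT-PCR, normalized to ACTB/GAPDH/POLR2A; bidirectional fit versus DMSO.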

[6] = read-out: ABC Transporter (ABCC3), ABCC3 (gene 8714); experiment: LTEA_HepaRG_ABCC3: Life Technologies and Expression Analysis (LTEA) Assay for ABC Transporter (ABCC3) using HepaRG (AID 2283462); details: mRNA level, 48 h; actives raise or lower the signal
How it was run: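 Transcriptional change of ABCC3 in HepaRG after 48 h treatment, determined by qRT-PCR normalized to endogenous controls. Concentrations spanned eight half-log steps to 100 uM in 0.5% DMSO.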

[7] = read-out: ABC Transporter (ABCB11), ABCB11 (gene 8647); experiment: LTEA_HepaRG_ABCB11: Life Technologies and Expression Analysis (LTEA) Assay for ABC Transporter (ABCB11) using HepaRG (AID 2283463); details: mRNA level, 48 h; actives raise or lower the signal
How it was run: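 Differentiated human HepaRG cells in serum-free induction medium, dosed in duplicate for 48 h. Eight-point half-log series from 100 uM in 0.5% DMSO; ABCB11 mRNA by qRT-PCR, normalized to ACTB, GAPDH, POLR2A, fitted bidirectionally versus DMSO.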

[8] = read-out: ABC Transporter (ABCC2), ABCC2 (gene 1244); experiment: LTEA_HepaRG_ABCC2: Life Technologies and Expression Analysis (LTEA) Assay for ABC Transporter (ABCC2) using HepaRG (AID 2283464); details: mRNA level, 48 h; actives raise or lower the signal
How it was run: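 After plating and 48 h culture, HepaRG medium is replaced with serum-free induction medium and chemicals are added (8 concentrations, max 100 uM, 0.5% DMSO) for 48 h. Total RNA then undergoes qRT-PCR for ABCC2 with housekeeping normalization.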

[9] = read-out: ATP-citrate lyase (ACLY), ACLY (gene 47); experiment: LTEA_HepaRG_ACLY: Life Technologies and Expression Analysis (LTEA) Assay for ATP-citrate lyase (ACLY) using HepaRG (AID 2283466); details: mRNA level, 48 h; actives raise or lower the signal
How it was run: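 Differentiated HepaRG cells exposed 48 h in serum-free induction medium to eight half-log concentrations up to 100 uM in 0.5% DMSO, duplicates. Transcript measured by Fluidigm TaqMan qRT-PCR, normalized to ACTB, GAPDH, POLR2A; bidirectional fit versus DMSO.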

[10] = read-out: Peroxisomal acyl-coenzyme A oxidase 1 (ACOX1) gene, ACOX1 (gene 51); experiment: LTEA_HepaRG_ACOX1: Life Technologies and Expression Analysis (LTEA) Assay for Peroxisomal acyl-coenzyme A oxidase 1 (ACOX1) gene using HepaRG (AID 2283467); details: mRNA level, 48 h; actives raise or lower the signal
How it was run: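 HepaRG cells, plated 48 h then switched to serum-free induction medium, were exposed in duplicate for 48 h to 8-point half-log concentrations up to 100 uM in 0.5% DMSO. ACOX1 mRNA was measured by qRT-PCR, normalized to ACTB/GAPDH/POLR2A, and fitted bidirectionally versus DMSO.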

[11] = read-out: Alkaline Phosphatase, Placental (ALPP) gene, ALPP (gene 250); experiment: LTEA_HepaRG_ALPP: Life Technologies and Expression Analysis (LTEA) Assay for Alkaline Phosphatase, Placental (ALPP) gene using HepaRG (AID 2283468); details: mRNA level, 48 h; actives raise or lower the signal
How it was run: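 Using human liver HepaRG cells, chemicals are tested in duplicate over 48 h at half-log concentrations topping at 100 uM; phenobarbital 1 mM serves as induction control. ALPP mRNA change by qRT-PCR, bidirectional fit against vehicle.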

[12] = read-out: Bcl-2 (BAX) gene, BAX (gene 581); experiment: LTEA_HepaRG_BAX: Life Technologies and Expression Analysis (LTEA) Assay for Bcl-2 (BAX) gene using HepaRG (AID 2283470); details: mRNA level, 48 h; actives raise or lower the signal
How it was run: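 Differentiated human HepaRG cells, plated 48 h then switched to serum-free induction medium, were exposed 48 h to 8 half-log concentrations up to 100 uM in 0.5% DMSO; BAX mRNA measured by qRT-PCR, normalized to ACTB, GAPDH, POLR2A.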

[13] = read-out: adenosine kinase (ADK) gene, ADK (gene 132); experiment: LTEA_HepaRG_ADK: Life Technologies and Expression Analysis (LTEA) Assay for adenosine kinase (ADK) gene using HepaRG (AID 2283471); details: mRNA level, 48 h; actives raise or lower the signal
How it was run: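 Read-out is ADK transcript level measured by qRT-PCR and normalised to three housekeeping genes. Cells are human HepaRG, dosed for 48 h at up to 100 uM in 0.5% DMSO. Gain or loss of signal is fitted against DMSO controls.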

[14] = read-out: Alpha-fetoprotein (AFP) gene, AFP (gene 174); experiment: LTEA_HepaRG_AFP: Life Technologies and Expression Analysis (LTEA) Assay for Alpha-fetoprotein (AFP) gene using HepaRG (AID 2283472); details: mRNA level, 48 h; actives raise or lower the signal
How it was run: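 Human HepaRG cells plated 48 h, then switched to serum-free induction medium and exposed in duplicate for 48 h to 8-point half-log series from 100 uM in 0.5% DMSO. AFP mRNA by qRT-PCR, normalized to ACTB, GAPDH, POLR2A; bidirectional fit versus DMSO.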

[15] = read-out: BCL2L11 (gene 10018); experiment: LTEA_HepaRG_BCL2L11: Life Technologies and Expression Analysis (LTEA) Assay for Bcl-2 (BCL2L11) gene using HepaRG (AID 2283473); details: mRNA level, 48 h; actives raise or lower the signal
How it was run: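 Human hepatic HepaRG cultures are treated 48 h with test chemicals (maximum 100 uM, 0.5% DMSO vehicle). Expression of BCL2L11 is measured by qRT-PCR against ACTB, GAPDH and POLR2A, with activity in either direction scored relative to vehicle.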

[16] = read-out: Apolipoprotein A-V (APOA5) gene, APOA5 (gene 116519); experiment: LTEA_HepaRG_APOA5: Life Technologies and Expression Analysis (LTEA) Assay for Apolipoprotein A-V (APOA5) gene using HepaRG (AID 2283474); details: mRNA level, 48 h; actives raise or lower the signal
How it was run: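 Concentration-response of APOA5 expression in HepaRG: eight half-log doses to 100 uM, 48 h, qRT-PCR normalized to ACTB/GAPDH/POLR2A, bidirectional fitting with 0.5% DMSO as baseline.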

[17] = read-out: ABC Transporter (ABCB1), ABCB1 (gene 5243); experiment: LTEA_HepaRG_ABCB1: Life Technologies and Expression Analysis (LTEA) Assay for ABC Transporter (ABCB1) using HepaRG (AID 2283460); details: mRNA level, 48 h; actives raise or lower the signal
How it was run: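 HepaRG cells exposed in duplicate for 48 h in serum-free induction medium to eight half-log concentrations up to 100 uM in 0.5% DMSO. ABCB1 mRNA quantified by qRT-PCR, normalised to ACTB, GAPDH and POLR2A; fitted bidirectionally versus DMSO.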

[18] = read-out: growth arrest and DNA damage 45 (GADD45B), GADD45B (gene 4616); experiment: LTEA_HepaRG_GADD45B: Life Technologies and Expression Analysis (LTEA) Assay for growth arrest and DNA damage 45 (GADD45B) using HepaRG (AID 2283461); details: mRNA level, 48 h; actives raise or lower the signal
How it was run: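 Human HepaRG monolayers receive chemicals for 48 h at eight half-log concentrations, highest 100 uM, in 0.5% DMSO. Expression is measured by TaqMan qRT-PCR and normalized to ACTB, GAPDH and POLR2A.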

[19] = read-out: Bcl-2 (BAD) gene, BAD (gene 572); experiment: LTEA_HepaRG_BAD: Life Technologies and Expression Analysis (LTEA) Assay for Bcl-2 (BAD) gene using HepaRG (AID 2283469); details: mRNA level, 48 h; actives raise or lower the signal
How it was run: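 Differentiated HepaRG cells were exposed in duplicate in 0.5% DMSO for 48 h to eight-point half-log concentrations up to 100 uM. BAD mRNA was measured by Fluidigm TaqMan qRT-PCR, normalized to ACTB, GAPDH and POLR2A, and fitted bidirectionally against DMSO.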

Measured: AC50

CC1=C2C[C@H]3[C@@H](CC=C4C[C@@H](O)CC[C@@]43C)[C@@H]2CC[C@]12O[C@@H]1C[C@H](C)CN[C@H]1[C@H]2C
not listed: [17] | [18] | [19]
inactive: all other assays above

O=C(O)C(F)(F)C(F)(F)C(F)(F)C(F)(F)C(F)(F)F
active: [10] 9.92 µM | [13] 3 µM
not listed: [3] | [12]
inactive: all other assays above

CCC(=O)O[C@H]1CC[C@H]2[C@@H]3CCC4=CC(=O)CC[C@]4(C)[C@H]3CC[C@]12C
active: [3] 3.77 µM
not listed: [7] | [9] | [17] | [18] | [19]
inactive: all other assays above
